Records with an inconclusive call do not appear. The source made the active and inactive calls. Unless noted, calls come from the whole dose curve; as a rule, active = well fitted curve in the direction sought with a large enough effect in the repeat runs; inconclusive = weak or mixed curves; inactive = no such curve, though single readings can be large; an effect the other way counts as inactive or inconclusive.
What was measured:
[1] = qHTS assay to identify small molecule agonists of H2AX (AID 1224845; active = well fitted activation curve with a large enough effect in the signal ratio in the repeat runs, not every such curve was filed as active; the % refers to the signal ratio)
How it was run: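 Phospho-H2AX Ser139 measured by HTRF (ex 320 nm; em 665 and 620 nm) after 24 hr antibody incubation. Compounds, 15 concentrations, 0.76% DMSO, were applied to CHO-K1 cells for 3hr at 37C before lysis.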

[2] = qHTS assay to identify small molecule agonists of the hypoxia (HIF-1) signaling pathway (AID 1224846; active = well fitted activation curve with a large enough effect in the signal ratio in the repeat runs, not every such curve was filed as active; the % refers to the signal ratio)
How it was run: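 Compounds from the Tox21 10K library, dissolved in DMSO, are tested for induction of a hypoxia response element–controlled beta-lactamase reporter in ME-180 cells. Exposure lasts 17 hrs at 37C after a 5 hr settling period, followed by CCF4-AM FRET substrate.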

[3] = qHTS assay to identify small molecule agonists of H2AX - cell viability counter screen (AID 1224847; calls by dose curve;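 note: wild-type CHO-K1 cells; top concentration of the series differs between compounds; nearly all actives have a fitted effect of over 30% in size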)
How it was run: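 Cells plated first: CHO-K1, 1000 per well in 10% FBS medium, incubated overnight at 37C. Then 15-point compound titration added (final DMSO 0.76%) for 3 hr. Finally CellTiter-Glo added and luminescence read.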

[4] = qHTS RealTime-Glo MT Cell Viability Assay in HepG2 cells - 24 hour (AID 1224867); note: nearly all actives have a fitted effect of over 50% in size
How it was run: (§1)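 HepG2 cells were seeded at 600 cells/well together with NanoLuc luciferase and a cell-permeant prosubstrate, preincubated 5 h at 37 C/5% CO2, then pin-dosed with compounds in DMSO. Nonlytic luminescence from viable cells was read at each time point.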

[5] = qHTS RealTime-Glo MT Cell Viability Assay in HEK293 cells - 32 hour (AID 1224868); note: top concentration of the series differs between compounds; nearly all actives have a fitted effect of over 50% in size
How it was run: (§2)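 HEK293 cells were seeded at 600 cells/well together with NanoLuc luciferase and cell-permeant prosubstrate, preincubated 5 h at 37 C/5% CO2, then given compound in DMSO by pintool. Luminescence from viable-cell prosubstrate reduction was read repeatedly over 40 h.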

[6] = A CellTox Green Cytotoxicity Assay to monitor cytotoxicity in HEK293 cells - 0 hour (AID 1224869); note: nearly all actives have a fitted effect of over 50% in size
How it was run: (§3)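 Cells (HEK293, 600/well) and dye reagent are dispensed together. After 5 h at 37 C, 23 nL compound is pinned in. Plates stay at 37 C for 40 h with fluorescence read at 0h, 8h, 16h, 24h, 32h and 40h.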

[7] = qHTS RealTime-Glo MT Cell Viability Assay in HepG2 cells - 40 hour (AID 1224870); note: nearly all actives have a fitted effect of over 50% in size
How it was run: (§4)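 Real-time viability: cells seeded at 600 per well together with NanoLuc and cell-permeant prosubstrate, compounds added after 5 h incubation. Luminescence tracked at 0, 8, 16, 24, 32 and 40 h of exposure.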

[8] = A CellTox Green Cytotoxicity Assay to monitor cytotoxicity in HEK293 cells - 40 hour (AID 1224871); note: nearly all actives have a fitted effect of over 45% in size
How it was run: as §3

[9] = qHTS RealTime-Glo MT Cell Viability Assay in HEK293 cells - 16 hour (AID 1224872)
How it was run: as §2

[10] = qHTS RealTime-Glo MT Cell Viability Assay in HepG2 cells - 8 hour (AID 1224873); note: nearly all actives have a fitted effect of over 55% in size
How it was run: as §4

[11] = qHTS RealTime-Glo MT Cell Viability Assay in HEK293 cells - 40 hour (AID 1224874); settings: RealTime-Glo luminescence; max response: active compounds read low; note: nearly all actives have a fitted effect of over 50% in size
How it was run: (§5)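 Real-time viability in HEK293: signal arises when living cells convert a prosubstrate for NanoLuc in the medium, so luminescence tracks viable cell number. Compound (23 nL, DMSO) added 5 h post-seeding; kinetic reads at 0–40 h, 37 C.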

[12] = A CellTox Green Cytotoxicity Assay to monitor cytotoxicity in HepG2 cells - 16 hour (AID 1224876); note: nearly all actives have a fitted effect of over 45% in size
How it was run: (§6)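 Cells and non-lytic dye reagent are dispensed together (600 HepG2 cells/well) and incubated 5 h before DMSO compound transfer. Kinetic fluorescence is then recorded in the same wells during 40 h at 37 C.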

[13] = qHTS RealTime-Glo MT Cell Viability Assay in HepG2 cells - 32 hour (AID 1224877); note: nearly all actives have a fitted effect of over 55% in size
How it was run: as §1

[14] = A CellTox Green Cytotoxicity Assay to monitor cytotoxicity in HepG2 cells - 24 hour (AID 1224878); note: nearly all actives have a fitted effect of over 45% in size
How it was run: as §6

[15] = A CellTox Green Cytotoxicity Assay to monitor cytotoxicity in HepG2 cells - 40 hour (AID 1224879); note: nearly all actives have a fitted effect of over 40% in size
How it was run: as §6

[16] = qHTS RealTime-Glo MT Cell Viability Assay in HEK293 cells - 0 hour (AID 1224880); note: top concentration of the series differs between compounds; nearly all actives have a fitted effect of over 45% in size
How it was run: as §5

[17] = A CellTox Green Cytotoxicity Assay to monitor cytotoxicity in HEK293 cells - 32 hour (AID 1224881); note: nearly all actives have a fitted effect of over 40% in size
How it was run: as §3

[18] = A CellTox Green Cytotoxicity Assay to monitor cytotoxicity in HEK293 cells - 24 hour (AID 1224875)
How it was run: as §3
% is set by controls: 0 for no effect and ±100 for the full control effect.

CC1CCCO1 (configuration not stated)
inactive: Potency [1] | outcome [2] | Potency [3] | Potency [4] | Potency [5] | Potency [6] | Potency [7] | Potency [8] | Potency [9] | Potency [10] | max response [11] 5.81% | Potency [12] | Potency [13] | Potency [14] | Potency [15] | Potency [16] | Potency [17]

CC(=O)NCCO
inactive: Potency [1] | outcome [2] | Potency [3] | Potency [4] | Potency [5] | Potency [6] | Potency [7] | Potency [8] | Potency [9] | Potency [10] | max response [11] 8.1% | Potency [12] | Potency [13] | Potency [15] | Potency [16] | Potency [17]

CCOCCC(=O)OCC
inactive: Potency [1] | outcome [2] | Potency [3] | Potency [4] | Potency [5] | Potency [6] | Potency [7] | Potency [8] | Potency [10] | max response [11] 4.01% | Potency [18] | Potency [12] | Potency [13] | Potency [15] | Potency [16] | Potency [17]

c1ccc2sc(SSc3nc4ccccc4s3)nc2c1
inactive: activation (H2AX phosphorylation) [1] 0.89% [at 31.6 µM] | activation [2] 0.936% [at 15.8 µM] | activity change, negative = cytotoxicity [3] 3.41% [at 31.6 µM] | activity change, negative = cytotoxicity [4] 4.65% [at 15.8 µM] | activity change, negative = cytotoxic [5] 12.7% [at 15.8 µM] | cytotoxicity [6] 4.7% [at 15.8 µM] | activity change, negative = cytotoxic [7] -0.0307% [at 15.8 µM] | cytotoxicity increase [8] 14.8% [at 15.8 µM] | activity change, negative = cytotoxicity [9] -1.01% [at 15.8 µM] | viability change, negative = cytotoxic [10] 2.86% [at 15.8 µM] | max response [11] 15.6% | activity change [18] 14.2% [at 15.8 µM, active compounds read high] | cytotoxicity increase [12] 2.16% [at 15.8 µM] | activity change, negative = cytotoxic [13] 1.02% [at 15.8 µM] | cytotoxicity increase [15] 16.6% [at 15.8 µM] | activity change, negative = cytotoxicity [16] -1.35% [at 15.8 µM] | cytotoxicity increase [17] 13.3% [at 15.8 µM]

CNC1CCCN(c2c(F)cc3c(=O)c(C(=O)O)cn(C4CC4)c3c2OC)C1 (configuration not stated)
inactive: Potency [1] | outcome [2] | Potency [3] | Potency [4] | Potency [5] | Potency [6] | Potency [7] | Potency [8] | Potency [9] | Potency [10] | max response [11] -1.56% | Potency [18] | Potency [12] | Potency [13] | Potency [15] | Potency [16] | Potency [17]

O=P(O)(O)Oc1ccccc1
inactive: Potency [1] | outcome [2] | Potency [3] | Potency [4] | Potency [5] | Potency [6] | Potency [7] | Potency [8] | Potency [9] | Potency [10] | max response [11] 12.9% | Potency [12] | Potency [13] | Potency [14] | Potency [16] | Potency [17]

O=S(=O)(Cl)c1c(Cl)cccc1Cl
inactive: Potency [1] | outcome [2] | Potency [3] | Potency [4] | Potency [5] | Potency [6] | Potency [7] | Potency [8] | Potency [10] | max response [11] -11.9% | Potency [18] | Potency [12] | Potency [13] | Potency [14] | Potency [15] | Potency [16] | Potency [17]

O=C1OC[C@H](Cc2cccc(O)c2)[C@H]1Cc1cccc(O)c1
inactive: Potency [1] | outcome [2] | Potency [3] | Potency [4] | Potency [5] | Potency [6] | Potency [7] | Potency [8] | Potency [9] | Potency [10] | max response [11] -19.7% | Potency [18] | Potency [12] | Potency [15] | Potency [16] | Potency [17]

Cc1ccc(NC(=O)N(C)C)cc1NC(=O)N(C)C
inactive: Potency [1] | outcome [2] | Potency [3] | Potency [4] | Potency [5] | Potency [6] | Potency [7] | Potency [8] | Potency [10] | max response [11] -1.73% | Potency [18] | Potency [12] | Potency [13] | Potency [14] | Potency [15] | Potency [16] | Potency [17]

Cc1ccccc1S(N)(=O)=O
inactive: Potency [1] | outcome [2] | Potency [3] | Potency [4] | Potency [5] | Potency [6] | Potency [7] | Potency [8] | Potency [10] | max response [11] 8.27% | Potency [18] | Potency [12] | Potency [13] | Potency [14] | Potency [15] | Potency [16] | Potency [17]

COc1ccc(-n2nc(C(F)F)cc2-c2ccc(S(C)=O)cc2)cc1 (configuration not stated)
inactive: Potency [1] | outcome [2] | Potency [3] | Potency [4] | Potency [5] | Potency [6] | Potency [7] | Potency [8] | Potency [10] | max response [11] -24.7% | Potency [18] | Potency [13] | Potency [16] | Potency [17]

CCC(=O)OCc1ccc(OC)cc1
inactive: Potency [1] | outcome [2] | Potency [3] | Potency [4] | Potency [5] | Potency [6] | Potency [7] | Potency [8] | Potency [10] | max response [11] 0.878% | Potency [18] | Potency [12] | Potency [13] | Potency [14] | Potency [15] | Potency [16] | Potency [17]

Cc1cccc2sc(N)nc12
inactive: Potency [1] | outcome [2] | Potency [3] | Potency [4] | Potency [5] | Potency [6] | Potency [7] | Potency [8] | Potency [10] | max response [11] 25.1% | Potency [18] | Potency [12] | Potency [13] | Potency [14] | Potency [16] | Potency [17]

CS(=O)(=O)c1ccc([C@@H](C[C@H]2CCC(=O)C2)C(=O)Nc2cnccn2)cc1Cl
inactive: Potency [1] | outcome [2] | Potency [3] | Potency [4] | Potency [5] | Potency [6] | Potency [7] | Potency [8] | Potency [9] | Potency [10] | max response [11] 0.0186% | Potency [18] | Potency [12] | Potency [13] | Potency [15] | Potency [16] | Potency [17]

CC1=CC[C@@H]2C[C@H]1C2(C)C
inactive: activation (H2AX phosphorylation) [1] 1.37% [at 31.6 µM] | activation [2] -1.3% [at 15.8 µM] | activity change, negative = cytotoxicity [3] 0.589% [at 31.6 µM] | activity change, negative = cytotoxicity [4] 0.892% [at 15.8 µM] | activity change, negative = cytotoxic [5] 2.23% [at 15.8 µM] | cytotoxicity [6] 0.458% [at 15.8 µM] | activity change, negative = cytotoxic [7] 1.07% [at 15.8 µM] | cytotoxicity increase [8] 2.52% [at 15.8 µM] | activity change, negative = cytotoxicity [9] 8.54% [at 15.8 µM] | viability change, negative = cytotoxic [10] 0.867% [at 15.8 µM] | max response [11] 1.39% | activity change [18] 2.23% [at 15.8 µM, active compounds read high] | cytotoxicity increase [12] -4.53% [at 15.8 µM] | cytotoxicity [14] -4.03% [at 15.8 µM] | cytotoxicity increase [15] -3.58% [at 15.8 µM] | activity change, negative = cytotoxicity [16] -16.1% [at 15.8 µM] | cytotoxicity increase [17] 1.12% [at 15.8 µM]
